# Measurements: PubChem BioAssay (Tox21)
# Unmarked numbers belong to inactive results. Records with an inconclusive call do not appear. Entries that show only a call come without a potency. Calls of active or inactive are those of the source. Unless noted, calls come from the whole dose curve; as a rule, active = well fitted curve in the direction sought with a large enough effect in the repeat runs; inconclusive = weak or mixed curves; inactive = no such curve, though single readings can be large; an effect the other way counts as inactive or inconclusive.
# Assays:
# [1] = A CellTox Green Cytotoxicity Assay to monitor cytotoxicity in HEK293 cells - 32 hour (AID 1224881); note: nearly all actives have a fitted effect of over 40% in size
# In short: (§1)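 Dead-cell fluorescence measured kinetically: asymmetric cyanine dye, HEK293, 600 cells/well, 5 h settle, 23 nL cpd/DMSO, 37 C, reads 0–40 h every 8 h.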
# [2] = A CellTox Green Cytotoxicity Assay to monitor cytotoxicity in HepG2 cells - 0 hour (AID 1224882); note: nearly all actives have a fitted effect of over 35% in size
# In short: (§2)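 First, HepG2 cells (600/well) mixed with reagent were plated; second, after 5 h at 37 C they received compounds via pintool; third, fluorescence was measured at 0 h through 40 h at 8 h intervals.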
# [3] = A CellTox Green Cytotoxicity Assay to monitor cytotoxicity in HepG2 cells - 32 hour (AID 1224883); note: nearly all actives have a fitted effect of over 50% in size
# In short: as §2
# [4] = A CellTox Green Cytotoxicity Assay to monitor cytotoxicity in HEK293 cells - 8 hour (AID 1224884); note: nearly all actives have a fitted effect of over 35% in size
# In short: as §1
# [5] = qHTS RealTime-Glo MT Cell Viability Assay in HepG2 cells - 16 hour (AID 1224885); note: nearly all actives have a fitted effect of over 50% in size
# In short: (§3)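 Real-time, nonlytic viability: 600 HepG2 cells/well mixed with NanoLuc enzyme plus prosubstrate; 5 h settle, compound (DMSO) added by pintool; luminescence monitored over 40 h at 37 C.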
# [6] = qHTS RealTime-Glo MT Cell Viability Assay in HEK293 cells - 24 hour (AID 1224886); note: top concentration of the series differs between compounds; nearly all actives have a fitted effect of over 50% in size
# In short: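 Cells + reagent dispensed (600 cells/well, HEK293) → 5 h at 37 C/5% CO2 → 23 nL compound in DMSO pinned → 40 h at 37 C → luminescence read at 0, 8, 16, 24, 32, 40 h.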
# [7] = A CellTox Green Cytotoxicity Assay to monitor cytotoxicity in HEK293 cells - 16 hour (AID 1224888); note: nearly all actives have a fitted effect of over 35% in size
# In short: as §1
# [8] = qHTS RealTime-Glo MT Cell Viability Assay in HepG2 cells - 0 hour (AID 1224889); note: nearly all actives have a fitted effect of over 50% in size; note: potency is the fitted concentration of half-maximal effect
# In short: as §3
# [9] = A CellTox Green Cytotoxicity Assay to monitor cytotoxicity in HepG2 cells - 8 hour (AID 1224890); note: nearly all actives have a fitted effect of over 45% in size
# In short: as §2
# [10] = qHTS assay to identify small molecule antagonists of the estrogen receptor alpha (ER-alpha) signaling pathway using the BG1 cell line in the presence of 0.1 nM 17-beta-estradiol - cell viability counter screen (AID 1259241); note: nearly all actives have a fitted effect of over 40% in size; note: potency is the fitted concentration of half-maximal effect
# In short: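 Live-cell protease activity (CellTiter-Fluor fluorescence, 30 min) was read in the same wells after VM7Luc4E2 cells had been exposed to compounds with 0.1 nM 17beta-estradiol for 22 hr at 37C.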
# [11] = qHTS assay to identify small molecule antagonists of the androgen receptor (AR) signaling pathway using the MDA cell line in the presence of 0.5 nM R1881 - cell viability counter screen (AID 1259242); note: nearly all actives have a fitted effect of over 45% in size; note: potency is the fitted concentration of half-maximal effect
# In short: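 qHTS format. MDA-kb2 (MMTV-luc, AR/GR responsive) + cpd + 0.5 nM R1881 final, 16 hr 37C/0% CO2 → CellTiter-Fluor 30 min → fluorescence intensity.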
# [12] = qHTS assay to identify small molecule HDAC inhibitors (AID 1259364); note: potency is the fitted concentration of half-maximal effect;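 note: wild-type HCT-116 cells with endogenous class I/II HDAC activity; nearly all actives have a fitted effect of over 45% in size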; for activity change, negative = inhibition: top concentration of the series differs between compounds
# In short: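 Quantitative high-throughput format: overnight-seeded HCT-116 cells got compounds for 2 hr at 37C; HDAC-Glo I/II reagent added, 30 min RT, luminescence measured.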
# [13] = qHTS assay to identify small molecule agonists of the sonic hedgehog signaling (Shh) pathway - cell viability counter screen (AID 1259366); note: nearly all actives have a fitted effect of over 50% in size; note: potency is the fitted concentration of half-maximal effect
# In short: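 CellTiter-Fluor fluorescence read-out, 1 hr at 37C, added after 23hr compound exposure. Cells: 3T3 Gli1-Luc, an NIH/3T3 clone with stably integrated Gli1-Luc reporter, plated 4hr before compound.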
# [14] = qHTS assay to identify small molecule antagonists of the sonic hedgehog signaling (Shh) pathway - cell viability counter screen (AID 1259367); note: nearly all actives have a fitted effect of over 55% in size; note: potency is the fitted concentration of half-maximal effect
# In short: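 Conditioned medium drove Shh signaling in 3T3 Gli1-Luc cells exposed to compounds at 37C and 5% CO2. Viability was determined from CellTiter-Fluor fluorescence, with reagent incubated 1 hr after 23 hr of treatment.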
# [15] = qHTS assay to identify small molecule agonists of the sonic hedgehog signaling (Shh) pathway (AID 1259368; calls by dose curve;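 note: NIH/3T3-derived 3T3Gli1-Luc cells carrying a stable Gli1-driven firefly luciferase reporter; series mostly up to about 92 µM; nearly all actives have a fitted effect of over 15% in size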)
# In short: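 Quantitative high-throughput format using a Gli1-driven firefly luciferase reporter line derived from NIH/3T3 cells. After a 24 hr compound treatment at 37 C and 5% CO2, luminescence reported Gli1 response element activity.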
# [16] = qHTS assay to identify small molecule HDAC inhibitors - cell viability counter screen (AID 1259365)
# In short: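 HCT-116 (wild type), 1,500 cells/well, overnight 37C/5% CO2; compound in DMSO 2hr; CellTiter-Glo 30min RT; luminescence read.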
# [17] = qHTS assay to identify small molecule phospholipidosis (PLD) inducers (AID 1259344; active = well fitted curve in the direction sought with a large enough effect; an effect the other way counts as inactive or inconclusive)
# In short: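 After 4 h attachment on collagen I, HepG2 cells were dosed with compound alongside LipidTOX Red, kept 24 h at 37 C, fixed, and imaged for lamellar phospholipid pits.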
# [18] = qHTS RealTime-Glo MT Cell Viability Assay in HEK293 cells - 8 hour (AID 1224887)
# In short: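 600 HEK293 cells per well, dispensed already mixed with RealTime-Glo MT reagents. Compound dosing came 5 h later. The same wells were read for luminescence at 0, 8, 16, 24, 32 and 40 h of exposure at 37 C.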
# [19] = biological target: Androgen receptor (Homo sapiens) (UniProt P10275); assay: qHTS assay to identify small molecule antagonists of the androgen receptor (AR) signaling pathway using the MDA cell line in the presence of 0.5 nM R1881 (AID 1259243); note: nearly all actives have a fitted effect of over 50% in size; note: potency is the fitted concentration of half-maximal effect
# Androgen receptor (Homo sapiens), sequence (P10275 whole entry, looked up): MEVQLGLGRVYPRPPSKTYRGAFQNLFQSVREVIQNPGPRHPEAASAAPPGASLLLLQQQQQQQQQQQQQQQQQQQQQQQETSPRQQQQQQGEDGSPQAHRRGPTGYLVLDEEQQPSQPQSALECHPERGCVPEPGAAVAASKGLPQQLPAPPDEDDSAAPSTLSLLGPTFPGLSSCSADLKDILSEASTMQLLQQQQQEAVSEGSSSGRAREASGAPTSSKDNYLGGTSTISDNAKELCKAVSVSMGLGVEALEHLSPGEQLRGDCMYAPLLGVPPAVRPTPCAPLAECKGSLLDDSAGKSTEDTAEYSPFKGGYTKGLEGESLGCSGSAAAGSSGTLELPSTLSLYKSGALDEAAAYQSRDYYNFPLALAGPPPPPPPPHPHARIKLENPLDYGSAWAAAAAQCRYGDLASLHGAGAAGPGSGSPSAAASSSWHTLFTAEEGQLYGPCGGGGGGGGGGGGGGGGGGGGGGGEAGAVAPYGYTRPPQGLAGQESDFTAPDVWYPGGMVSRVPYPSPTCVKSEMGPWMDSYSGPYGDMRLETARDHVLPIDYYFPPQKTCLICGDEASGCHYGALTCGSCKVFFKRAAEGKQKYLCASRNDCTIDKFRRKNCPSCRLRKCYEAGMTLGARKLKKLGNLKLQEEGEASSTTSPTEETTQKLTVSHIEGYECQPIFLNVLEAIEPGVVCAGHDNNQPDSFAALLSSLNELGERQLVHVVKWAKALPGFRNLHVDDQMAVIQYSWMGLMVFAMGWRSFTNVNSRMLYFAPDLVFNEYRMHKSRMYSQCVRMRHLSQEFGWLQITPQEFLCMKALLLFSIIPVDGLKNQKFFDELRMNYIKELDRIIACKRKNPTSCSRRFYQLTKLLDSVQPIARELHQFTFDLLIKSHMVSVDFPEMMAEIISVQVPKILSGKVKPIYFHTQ
# In short: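 Antagonist mode quantitative HTS in MDA-kb2 MMTV-luciferase cells, agonist R1881 at 0.5 nM final, 16 hr exposure at 37C and 0% CO2, luminescent detection.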
# [20] = biological target: Estrogen receptor (Homo sapiens) (UniProt P03372); assay: qHTS assay to identify small molecule antagonists of the estrogen receptor alpha (ER-alpha) signaling pathway using the BG1 cell line in the presence of 0.1 nM 17-beta-estradiol (AID 1259244); note: nearly all actives have a fitted effect of over 50% in size
# Estrogen receptor (Homo sapiens), sequence (P03372 whole entry, looked up): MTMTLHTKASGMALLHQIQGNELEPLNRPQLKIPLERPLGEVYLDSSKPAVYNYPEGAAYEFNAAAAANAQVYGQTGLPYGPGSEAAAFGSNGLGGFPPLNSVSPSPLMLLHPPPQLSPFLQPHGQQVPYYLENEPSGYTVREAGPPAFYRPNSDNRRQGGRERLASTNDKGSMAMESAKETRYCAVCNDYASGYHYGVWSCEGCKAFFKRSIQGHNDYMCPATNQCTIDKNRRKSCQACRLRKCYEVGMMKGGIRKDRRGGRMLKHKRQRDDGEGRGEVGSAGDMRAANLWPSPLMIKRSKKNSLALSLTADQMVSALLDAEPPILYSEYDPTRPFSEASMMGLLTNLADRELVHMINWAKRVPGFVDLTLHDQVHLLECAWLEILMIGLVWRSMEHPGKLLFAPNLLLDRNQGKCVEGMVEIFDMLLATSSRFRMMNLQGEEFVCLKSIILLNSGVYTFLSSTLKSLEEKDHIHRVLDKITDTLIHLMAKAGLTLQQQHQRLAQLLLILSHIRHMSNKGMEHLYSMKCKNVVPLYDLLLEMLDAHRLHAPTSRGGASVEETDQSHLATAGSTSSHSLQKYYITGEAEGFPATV
# In short: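 Reporter is a stably transfected luciferase under four estrogen responsive elements in VM7Luc4E2 cells expressing native full-length ER-alpha; inhibition of 0.1 nM (final) 17beta-estradiol-driven signal over 22 h is read by luminescence.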
structure (smiles),measurement,setting,value
CC(=O)OC/C=C/c1ccccc1,Potency,[1],inactive
same,Potency,[2],inactive
same,Potency,[3],inactive
same,Potency,[4],inactive
same,Potency,[5],inactive
same,Potency,[6],inactive
same,Potency,[7],inactive
same,Potency,[8],inactive
same,Potency,[9],inactive
same,Potency,[10],inactive
same,Potency,[11],inactive
same,Potency,[12],inactive
same,Potency,[13],inactive
same,Potency,[14],inactive
same,outcome,[15],inactive
CC(C)(C)c1cc(CO)cc(C(C)(C)C)c1O,Potency,[1],inactive
same,Potency,[2],inactive
same,Potency,[3],inactive
same,Potency,[4],inactive
same,Potency,[5],inactive
same,Potency,[7],inactive
same,Potency,[8],inactive
same,Potency,[9],inactive
same,Potency,[10],inactive
same,Potency,[11],inactive
same,Potency,[12],inactive
same,outcome,[16],inactive
same,outcome,[15],inactive
CC(C)(C)C(=O)OCOP(=O)(COCCn1cnc2c(N)ncnc21)OCOC(=O)C(C)(C)C,Potency,[1],inactive
same,Potency,[2],inactive
same,Potency,[3],inactive
same,Potency,[4],inactive
same,Potency,[5],inactive
same,Potency,[7],inactive
same,Potency,[8],inactive
same,Potency,[9],inactive
same,Potency,[10],inactive
same,Potency,[11],inactive
same,Potency,[17],inactive
same,Potency,[12],inactive
same,outcome,[16],inactive
same,Potency,[13],10.6 µM (active)
same,Potency,[14],9.44 µM (active)
same,outcome,[15],inactive
O=C(CC(=O)c1ccccc1)c1ccccc1,Potency,[1],inactive
same,Potency,[2],inactive
same,Potency,[3],inactive
same,Potency,[4],inactive
same,Potency,[6],inactive
same,Potency,[18],inactive
same,Potency,[7],inactive
same,Potency,[8],inactive
same,Potency,[9],inactive
same,Potency,[10],inactive
same,Potency,[11],inactive
same,Potency,[12],2.93 µM (active)
same,outcome,[16],inactive
same,Potency,[14],inactive
CCCCC(CC)(CO)CO,Potency,[1],inactive
same,Potency,[2],inactive
same,Potency,[3],inactive
same,Potency,[4],inactive
same,Potency,[5],inactive
same,Potency,[6],inactive
same,Potency,[18],inactive
same,Potency,[7],inactive
same,Potency,[8],inactive
same,Potency,[9],inactive
same,Potency,[10],inactive
same,Potency,[11],inactive
same,Potency,[12],inactive
same,Potency,[13],inactive
same,Potency,[14],inactive
same,outcome,[15],inactive
Cc1ccccn1,Potency,[1],inactive
same,Potency,[2],inactive
same,Potency,[3],inactive
same,Potency,[4],inactive
same,Potency,[6],inactive
same,Potency,[18],inactive
same,Potency,[7],inactive
same,Potency,[8],inactive
same,Potency,[9],inactive
same,Potency,[10],inactive
same,Potency,[11],inactive
same,Potency,[17],inactive
same,Potency,[12],inactive
same,outcome,[16],inactive
same,Potency,[13],inactive
same,Potency,[14],inactive
same,outcome,[15],inactive
O=C(O)c1cccc(N(Cc2cccnc2)c2ccc(OC(F)F)c(OC(F)F)c2)c1,Potency,[1],inactive
same,Potency,[2],inactive
same,Potency,[3],inactive
same,Potency,[4],inactive
same,Potency,[6],inactive
same,Potency,[18],inactive
same,Potency,[7],inactive
same,Potency,[8],17.4 µM (active)
same,Potency,[9],inactive
same,Potency,[10],inactive
same,Potency,[11],inactive
same,Potency,[19],24.3 µM (active)
same,Potency,[12],inactive
same,outcome,[16],inactive
same,Potency,[13],inactive
same,Potency,[14],inactive
same,outcome,[15],inactive
Oc1ccc(C(O)CNCCCCCCNCC(O)c2ccc(O)c(O)c2)cc1O (centres undefined),Potency,[1],inactive
same,Potency,[2],inactive
same,Potency,[3],inactive
same,Potency,[4],inactive
same,Potency,[5],inactive
same,Potency,[6],inactive
same,Potency,[7],inactive
same,Potency,[8],inactive
same,Potency,[9],inactive
same,Potency,[10],inactive
same,Potency,[11],inactive
same,Potency,[17],inactive
same,Potency,[12],inactive
same,outcome,[16],inactive
same,Potency,[13],8.41 µM (active)
same,Potency,[14],29.8 µM (active)
same,outcome,[15],inactive
O=C(Cl)c1c(Cl)cccc1Cl,Potency,[1],inactive
same,Potency,[2],inactive
same,Potency,[3],inactive
same,Potency,[4],inactive
same,Potency,[5],inactive
same,Potency,[6],inactive
same,Potency,[7],inactive
same,Potency,[8],inactive
same,Potency,[9],inactive
same,Potency,[10],inactive
same,Potency,[11],inactive
same,Potency,[12],inactive
same,outcome,[16],inactive
same,Potency,[13],inactive
same,Potency,[14],inactive
same,outcome,[15],inactive
CC(C)CCCCCCOC(=O)c1ccc(C(=O)OCCCCCCC(C)C)c(C(=O)OCCCCCCC(C)C)c1,Potency,[1],inactive
same,Potency,[2],inactive
same,Potency,[3],inactive
same,Potency,[4],inactive
same,Potency,[5],inactive
same,Potency,[6],inactive
same,Potency,[18],inactive
same,Potency,[7],inactive
same,Potency,[8],inactive
same,Potency,[9],inactive
same,Potency,[10],inactive
same,Potency,[11],inactive
same,Potency,[12],inactive
same,outcome,[16],inactive
same,Potency,[13],inactive
same,Potency,[14],inactive
same,outcome,[15],inactive
CCCCCCCCCO,Potency,[1],inactive
same,Potency,[2],inactive
same,Potency,[3],inactive
same,Potency,[4],inactive
same,Potency,[5],inactive
same,Potency,[6],inactive
same,Potency,[18],inactive
same,Potency,[7],inactive
same,Potency,[8],inactive
same,Potency,[9],inactive
same,Potency,[10],inactive
same,Potency,[11],inactive
same,Potency,[12],inactive
same,outcome,[16],inactive
same,Potency,[13],inactive
same,Potency,[14],inactive
same,outcome,[15],inactive
Cc1cc(C)c(S(=O)(=O)O)cc1N=Nc1cc(S(=O)(=O)O)c2ccccc2c1O,Potency,[1],inactive
same,Potency,[2],inactive
same,Potency,[3],inactive
same,Potency,[4],inactive
same,Potency,[5],inactive
same,Potency,[7],inactive
same,Potency,[8],inactive
same,Potency,[9],inactive
same,Potency,[10],54.5 µM (active)
same,Potency,[11],61.1 µM (active)
same,Potency,[19],inactive
same,Potency,[12],inactive
same,outcome,[16],inactive
same,Potency,[13],27.3 µM (active)
same,Potency,[14],30.6 µM (active)
same,outcome,[15],inactive
CC(C)c1ccccc1C(C)C,Potency,[1],inactive
same,Potency,[2],inactive
same,Potency,[3],inactive
same,Potency,[4],inactive
same,Potency,[6],inactive
same,Potency,[18],inactive
same,Potency,[7],inactive
same,Potency,[8],inactive
same,Potency,[9],inactive
same,Potency,[10],inactive
same,Potency,[11],inactive
same,Potency,[12],inactive
same,outcome,[16],inactive
same,Potency,[13],inactive
same,Potency,[14],inactive
same,outcome,[15],inactive
CCCCCCCCCCCCCCCCCBr,cytotoxicity increase,[1],-9.33% [at 15.8 µM]
same,cytotoxicity,[2],-6.85% [at 15.8 µM]
same,cytotoxicity increase,[3],-10.1% [at 15.8 µM]
same,cytotoxicity increase,[4],-3.41% [at 15.8 µM]
same,"activity change, negative = cytotoxic",[5],-3.91% [at 15.8 µM]
same,"activity change, negative = cytotoxicity",[6],-0.166% [at 15.8 µM]
same,"activity change, negative = cytotoxicity",[18],2.84% [at 15.8 µM]
same,activity change,[7],"-5.91% [at 15.8 µM, hits give high values]"
same,"activity change, negative = cytotoxicity",[8],-6.2% [at 15.8 µM]
same,cytotoxicity increase,[9],-11.1% [at 15.8 µM]
same,"activity change, negative = cytotoxicity",[10],5.52% [at 19 µM]
same,"viability change, negative = cytotoxic",[11],-0.565% [at 19 µM]
same,"activity change, negative = inhibition",[12],6.57% [at 19 µM]
same,"activity change, negative = cytotoxicity",[16],0.135% [at 19 µM]
same,"viability change, negative = cytotoxic",[14],-1.98% [at 19 µM]
same,activity change,[15],-0.456% [at 18.9 µM]
C[C@H](CCC(=O)O)[C@H]1CC[C@H]2[C@@H]3[C@H](O)C[C@@H]4C[C@H](O)CC[C@]4(C)[C@H]3CC[C@]12C,Potency,[1],inactive
same,Potency,[2],inactive
same,Potency,[3],inactive
same,Potency,[4],inactive
same,Potency,[5],inactive
same,Potency,[18],inactive
same,Potency,[7],inactive
same,Potency,[8],inactive
same,Potency,[9],inactive
same,Potency,[10],inactive
same,Potency,[11],inactive
same,Potency,[20],inactive
same,Potency,[17],inactive
same,Potency,[12],inactive
same,outcome,[16],inactive
same,outcome,[15],inactive
